From the supplement of paper PMC6607015
Where a name gives a salt, the structure may show the parent alone.

test system: HeLa MZ; assay: filipin (cholesterol) integrated intensity within LBPA endosomes, Z-score; higher = more cholesterol in LBPA endosomes; conditions: compound concentration in added solution (µM; 5 µl added to 20 µl cells): 10; 18 h
Outline: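 Four 20× images per well were taken of HeLa MZ or A431 cells that had been seeded at 3,500 per well in 20 µl onto 5 µl of 10 µM compound solution in duplicate 384-well imaging plates. Before imaging, cells were incubated 18 h, fixed in 4% PFA and stained with 6C4 anti-LBPA antibody, filipin, propidium iodide and CellTracker green. Values are Z-scores normalised in AcuityXpress from MetaXpress-derived per-cell integrated LBPA or filipin intensity, either whole-cell or within LBPA endosomes.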

| Structure (SMILES) | filipin (z-score) |
| --- | --- |
| C[N+](C)(C)CCCCCCCCCC[N+](C)(C)C [Decamethonium bromide] | -0.446 |
| CC(C)c1c(CN(C)C(C)Cc2ccccc2)n(C)n(-c2ccccc2)c1=O (stereo not given) [Famprofazone] | -0.445 |
| C[C@]12Cc3c[nH]nc3C[C@@H]1CC[C@@H]1[C@@H]2CC[C@@]2(C)[C@H]1CC[C@]2(C)O [Stanozolol] | -0.12 |
| c1ccc2c(c1)OCC(C1=NCCN1)O2 (stereo not given) [Idazoxan hydrochloride] | -0.278 |
| NCCc1c[nH]c2ccc(O)cc12 [Serotonin hydrochloride] | -0.624 |
| CC[N+]1(C)CCCC(OC(=O)C(O)(c2ccccc2)c2ccccc2)C1 (stereo not given) [Pipenzolate bromide] | -0.211 |
| O=C(CCCN1CCC(n2c(=O)[nH]c3ccccc32)CC1)c1ccc(F)cc1 [Benperidol] | 1.91 |
| CC(C)C[C@H]1C(=O)N2CCC[C@H]2[C@]2(O)O[C@](NC(=O)[C@@H]3C=C4c5cccc6[nH]c(Br)c(c56)C[C@H]4N(C)C3)(C(C)C)C(=O)N12 [Bromocryptine mesylate] | 0.695 |
| CC(C)CC(N(C)C)C1(c2ccc(Cl)cc2)CCC1 (stereo not given) [Sibutramine HCl] | -0.424 |
| CNC(=O)Oc1ccc2c(c1)[C@]1(C)CCN(C)[C@@H]1N2C [Eserine sulfate, physostigmine sulfate] | -0.36 |
| CN1[C@@H]2CC[C@H]1C[C@@H](OC1c3ccccc3CCc3ccccc31)C2 [Deptropine citrate] | 1.23 |
| O=[N+]([O-])c1cc([As](=O)(O)O)ccc1O [Roxarsone] | -0.327 |
| O=c1[nH]c2ccccc2n1CCCN1CCC(n2c(=O)[nH]c3cc(Cl)ccc32)CC1 [Domperidone] | 2.01 |
| Cc1cccc(C)c1NC1=NCCCS1 [Xylazine] | -0.0906 |
| Cc1cc(C(C#N)c2ccc(Cl)cc2)c(Cl)cc1NC(=O)c1cc(I)cc(I)c1O (stereo not given) [Closantel] | -0.663 |
| C=C(C)[C@@H]1[C@H]2OC(=O)[C@@H]1[C@]1(O)C[C@H]3O[C@]34C(=O)O[C@H]2[C@]14C [Picrotoxinin] | -0.32 |
| C[N+]1(C)[C@@H]2CC[C@H]1C[C@@H](OC(=O)C(CO)c1ccccc1)C2 (stereo not given in full) [Methylatropine nitrate] | -0.173 |
| Oc1ccc2c3c1O[C@H]1[C@@H](O)CC[C@@]4(O)[C@@H](C2)N(CC2CCC2)CC[C@]314 [Nalbuphine hydrochloride] | -0.371 |

| Structure (SMILES) | filipin (z-score) |
| --- | --- |
| C[N+]12CCC(CC1)C(OC(=O)C(O)(c1ccccc1)c1ccccc1)C2 (stereo not given) [Clidinium bromide] | -0.364 |
| C#CCN(C)[C@H](C)Cc1ccccc1 [Selegiline hydrochloride] | -0.657 |
| NC(=O)C[S+]([O-])C(c1ccccc1)c1ccccc1 (stereo not given) [Modafinil] | -0.453 |
| CCN(CC)C(C)C(=O)c1ccccc1 (stereo not given) [Amfepramone hydrochloride] | -0.615 |
| CCC1(CC)C(=O)C=CNC1=O [Pyrithyldione] | -0.593 |
| CCCC(C)(COC(N)=O)COC(=O)NC(C)C (stereo not given) [Carisoprodol] | -0.604 |
| C[C@@H]1CN([C@H]2CC[C@](C#N)(c3ccc(F)cc3)CC2)CC[C@]1(C(=O)O)c1ccccc1 [Levocabastine hydrochloride] | -0.461 |
| CC(C)(N)Cc1ccccc1 [Phentermine hydrochloride] | -0.0575 |
| C(#CCN1CCCC1)CN1CCCC1 [Tremorine dihydrochloride] | 0.452 |
| Clc1ccc(C(OCCN2CCCCC2)c2ccccc2)cc1 (stereo not given) [Cloperastine hydrochloride] | 0.777 |
| NCCC(O)C(=O)NC1CC(N)C(OC2OC(CN)C(O)[C@H](O)[C@@H]2N)[C@H](OC2O[C@H](CO)[C@@H](O)[C@@H]2O)[C@@H]1O (stereo not given in full) [Butirosin disulfate salt] | -0.239 |
| O=c1[nH]oc2c1CCNC2 [THIP Hydrochloride] | -0.582 |
| CC(=O)NC1CCSC1=O (racemic) [N-Acetyl-DL-homocysteine Thiolactone] | -0.461 |
| C[N+]1(C)CCCC(OC(=O)C(O)(c2ccccc2)c2ccccc2)C1 (stereo not given) [Mepenzolate bromide] | -0.374 |
| CCCC(C)C1(CC)C(=O)NC(=O)NC1=O (stereo not given) [Pentobarbital] | -0.624 |
| C[C@]12CC[C@@H](O)C[C@@H]1CC[C@@H]1[C@@H]2CC[C@]2(C)C(=O)CC[C@@H]12 [Androsterone] | -0.291 |
| CCC1(C)CC(=O)NC(=O)C1 [Bemegride] | -0.434 |
